Test results as given in ChEMBL document CHEMBL4513146, “CO-ADD screening of Karazin Kharkiv National University (Ukraine) compounds”.
Measured potencies and affinities stand elsewhere.

System: Cryptococcus neoformans
Details: Concentration 32 ug.mL-1; ASSAY_TEST Inhibition of Fungal Growth; detection method Resazurin; Absorption (OD600-OD570); plate type 384well; NBS; CORNING #3640

Structure (SMILES) | Inhibition
Cc1ccc2c(c1)N(C(=O)Cn1nc3ccc(SCc4ccc(Cl)cc4)nn3c1=O)CCO2 | -22.86%
COc1ccc(Cl)cc1NC(=O)CSc1nnc2c(=O)n(-c3ccc(C)c(C)c3)ccn12 | -9.59%
CCOc1ccc(-n2ccn3c(SC(CC)C(=O)Nc4cc(F)ccc4F)nnc3c2=O)cc1 (centres undefined) | -9.91%
Cc1cccc(NC(=O)Cn2nc3ccc(-c4ccccc4)nn3c2=O)c1 | -14.95%
Cc1ccc(-c2ccc3nn(Cc4nc(-c5ccc(Cl)cc5)no4)c(=O)n3n2)cc1C | -12.88%
Cc1[nH]c2ccccc2c1C(=O)CSc1nnc2c(=O)n(-c3ccc(F)c(F)c3)ccn12 | -11.39%
O=c1c2nnc(SCc3ccccc3Cl)n2ccn1-c1ccc(F)c(F)c1 | -8.25%
CCC(Sc1nnc2c(=O)n(-c3cccc(OC)c3)ccn12)C(=O)Nc1cc(OC)cc(OC)c1 (centres undefined) | -13.16%
O=C(Cn1nc2ccc(SCc3ccc(Cl)cc3)nn2c1=O)NC1CCCCC1 | -27.33%
Cc1nnc2c(SCC(=O)Nc3ccc(C#N)cc3)nc3ccccc3n12 | -16.12%
O=C(Cn1nc2c3cc(-c4ccccc4)nn3ccn2c1=O)N1CCN(c2ccccc2F)CC1 | -28.45%
Cc1oc(-c2ccccc2)nc1CSc1nc2ccccc2n2c(C)nnc12 | -6.62%
COc1cccc(CNC(=O)CCc2nnc3ccc(-c4ccc(C)cc4)nn23)c1 | -1.51%
COc1cccc(-n2ccn3c(=O)n(Cc4ccc([N+](=O)[O-])cc4)nc3c2=O)c1 | -8.87%
